Screens as filed in PubChem BioAssay.
Rows were chosen to be rich in hits. Some 6.8% of all compounds tested hit in one or more screens of this group.
Pf Dd2 growth = inhibitors of Plasmodium falciparum Dd2 growth; P. falciparum Dd2 growth, SYBR Green, 72 h; active compounds read low; activity change, % at 10 µM; hit rate 2.3% among 94,000; AID 1159554; in the data active means activity change below about -80%; inconclusive means no clear call, values can overlap the other calls
C diff HTS = blocks growth of Clostridium difficile; Clostridium difficile clinical isolate growth, OD600, 24 h; active compounds read low; growth activity, negative = inhibition, % at 16 µg/mL (by protocol); hit rate 0.25% among 86,000; AID 1259249;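 active means mean growth activity at or below -80% and every replicate also at or below -80%; inconclusive means mean at or below -80% but some replicate above -80%; inactive means mean growth activity above -80%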
T cruzi growth-1 = inhibitors of T. cruzi proliferation; T. cruzi beta-gal in NIH3T3, GalScreen luminescence, 90 h; inhibition, % at 8.34 µM; hit rate 5.9% among 77,000; AID 624255;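 active means mean inhibition above about 93%, with at least 55% of replicates each passing it, limit read from the data, passing the limit was not always enough; inconclusive means only one of those two conditions holds; inactive means neither condition holds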
T cruzi growth-2 = blocks T. cruzi growth in NIH3T3 host cells; shares compounds with T cruzi growth-1; T. cruzi beta-gal in NIH3T3, GalScreen luminescence, 90 h; hit rate 72% among 5,600; inhibition, % at 8.35 µM;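 active means mean replicate inhibition above about 95% and at least 55% of replicates individually reaching it, limit read from the data; inconclusive means only one of the two criteria is met; inactive means neither criterion is met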
T cruzi growth-3 = blocks T. cruzi growth in NIH3T3 host cells; shares compounds with T cruzi growth-1; hit rate 21% among 5,600; AID 651740; inhibition, % at 2.09 µM; T. cruzi beta-gal in NIH3T3, GalScreen luminescence, 90 h;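 active means mean inhibition above about 95%, with at least 55% of replicates also reaching it, limit read from the data; inconclusive means meets just one of the two conditions; inactive means meets neither condition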
NIH3T3 tox = NIH/3T3 (mouse) viability loss; shares compounds with T cruzi growth-1; NIH/3T3 viability, CellTiter-Glo ATP luminescence, 90 h; cytotoxicity (signal decrease), % at 8.35 µM; hit rate 14% among 5,600;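 active means mean signal decrease across replicates above about 35% based on untreated-well scatter, with enough replicates individually passing, limit read from the data; inconclusive means no rule stated though some were filed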
3T3 cytotox 2 = NIH/3T3 (mouse) viability loss; shares compounds with T cruzi growth-1; NIH/3T3 viability, CellTiter-Glo ATP luminescence, 90 h; inhibition, % at 24.9 µM; hit rate 56% among 5,600;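 active means mean loss of cell viability signal at or above a set limit, and enough replicates individually reaching it; inconclusive means meets only the mean limit or only the replicate share; inactive means meets neither condition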
A number is an active result.

For C[C@@H]1CCCCO[C@@H](CN(C)Cc2ccc(C(F)(F)F)cc2)[C@@H](C)CN([C@H](C)CO)C(=O)c2cc(NC(=O)Cc3ccccc3)ccc2O1 the results were Pf Dd2 growth inactive and T cruzi growth-1 inactive.
For C[C@@H]1CN([C@@H](C)CO)S(=O)(=O)c2ccc(-c3cccnc3)cc2O[C@@H]1CN(C)C the results were Pf Dd2 growth inactive, C diff HTS inactive, T cruzi growth-1 inconclusive, T cruzi growth-2 97.3, T cruzi growth-3 inactive, NIH3T3 tox inactive and 3T3 cytotox 2 inactive.
For C[C@H](CO)N1C[C@H](C)[C@H](CN(C)C(=O)Nc2ccc(F)cc2)OCCCC[C@H](C)Oc2ccc(NS(=O)(=O)c3cccs3)cc2C1=O the results were Pf Dd2 growth inactive, C diff HTS inactive and T cruzi growth-1 inactive.
CC(C)NC(=O)Nc1ccc2c(c1)C(=O)N([C@H](C)CO)C[C@H](C)[C@H](CN(C)C(=O)Nc1cccc3ccccc13)OCCCC[C@@H](C)O2 was read as Pf Dd2 growth inactive, C diff HTS inactive and T cruzi growth-1 inactive.
`COc1cccc(C(=O)N2C[C@@H]3[C@H](c4ccccc42)[C@H](CO)N3Cc2ccccc2Cl)c1` gave Pf Dd2 growth inactive, C diff HTS inactive and T cruzi growth-1 inactive.
Screening COCC(=O)N1[C@H](CO)[C@@H](c2ccc(C3=CCCCC3)cc2)[C@@H]1C#N returned Pf Dd2 growth inactive, C diff HTS inactive, T cruzi growth-1 inconclusive, T cruzi growth-2 108.5, T cruzi growth-3 inactive, NIH3T3 tox inactive and 3T3 cytotox 2 inactive.
Screening Cc1noc(C)c1S(=O)(=O)Nc1ccc2c(c1)CC(=O)N([C@H](C)CO)C[C@H](C)[C@@H](CN(C)Cc1ccccc1)O2 returned Pf Dd2 growth inactive, C diff HTS inactive and T cruzi growth-1 inactive.
For O=C(C[C@@H]1CC[C@H](NC(=O)C2CCOCC2)[C@H](CO)O1)Nc1nccs1 the results were Pf Dd2 growth inactive and T cruzi growth-1 inactive.
For C[C@H]1CCCCO[C@H](CN(C)Cc2ccc3c(c2)OCO3)[C@@H](C)CN([C@@H](C)CO)C(=O)c2cc(NS(=O)(=O)c3ccc(F)cc3)ccc2O1 the results were Pf Dd2 growth inactive and T cruzi growth-1 inactive.
Screening COc1cc(CN2CC3(CN(C(=O)Nc4cccc(F)c4)C3)c3c(n(C)c4cc(OC)ccc34)[C@@H]2CO)cc(OC)c1 returned Pf Dd2 growth inactive and C diff HTS inactive.
Screening C[C@@H]1CN([C@@H](C)CO)S(=O)(=O)c2ccc(C3=CCCCC3)cc2O[C@@H]1CN(C)C(=O)c1ccccc1 returned Pf Dd2 growth inactive, C diff HTS inactive, T cruzi growth-1 108, T cruzi growth-2 inactive, T cruzi growth-3 inactive, NIH3T3 tox inactive and 3T3 cytotox 2 70.
For O=C(NC[C@H]1CC[C@@H]2[C@@H](CN2S(=O)(=O)c2ccccc2)O1)NC1CCCCC1 the results were Pf Dd2 growth inactive and C diff HTS inactive.
Screening CN(C)C(=O)c1cccc(-c2ccc([C@@H]3[C@@H](CO)N(C(=O)C4CCCC4)[C@H]3C#N)cc2)c1 returned Pf Dd2 growth inactive and C diff HTS inactive.
For Cc1noc(C)c1S(=O)(=O)Nc1ccc2c(c1)C(=O)N([C@H](C)CO)C[C@H](C)[C@@H](CN(C)Cc1ccc(C(=O)O)cc1)OCCCC[C@@H](C)O2 the results were Pf Dd2 growth inactive, C diff HTS inactive and T cruzi growth-1 inactive.
For C[C@@H]1CN([C@H](C)CO)C(=O)c2cc(NC(=O)Nc3ccccc3)ccc2O[C@@H](C)CCCCO[C@@H]1CN(C)CC1CCCCC1 the results were Pf Dd2 growth inconclusive, C diff HTS inactive and T cruzi growth-1 inactive.
C[C@H](CO)N1C[C@H](C)[C@@H](CN(C)CC2CCCC2)Oc2ncc(C#CCc3ccccc3)cc2C1=O was read as Pf Dd2 growth -87, C diff HTS inactive, T cruzi growth-1 97, T cruzi growth-2 101, T cruzi growth-3 106, NIH3T3 tox inconclusive and 3T3 cytotox 2 104.
Screening COc1ccc(-c2ccc([C@H]3[C@@H](CO)N4CCCCN(CC5CCOCC5)C[C@H]34)cc2)cc1 returned Pf Dd2 growth inactive, C diff HTS inactive, T cruzi growth-1 100.9, T cruzi growth-2 inactive, T cruzi growth-3 inactive, NIH3T3 tox inactive and 3T3 cytotox 2 96.1.
`CN(C)C(=O)c1ccc(-c2ccc([C@@H]3[C@@H](C#N)N(C(=O)C4CCOCC4)[C@H]3CO)cc2)cc1` gave Pf Dd2 growth inactive, C diff HTS inactive, T cruzi growth-1 98.2, T cruzi growth-2 inactive, T cruzi growth-3 inactive, NIH3T3 tox inactive and 3T3 cytotox 2 inactive.
Screening C/C=C/c1ccc([C@@H]2[C@H](CO)N(C(C)=O)[C@H]2CNC(=O)c2ccccc2)cc1 returned Pf Dd2 growth inactive, C diff HTS inactive and T cruzi growth-1 inactive.
For O=C(C[C@H]1C[C@@H]2c3cc(NC(=O)c4cccnc4)ccc3O[C@@H]2[C@@H](CO)O1)NCc1ccncc1 the results were Pf Dd2 growth inactive, C diff HTS inactive and T cruzi growth-1 inactive.
`C[C@H]1CN([C@@H](C)CO)C(=O)c2cc(NC(=O)C3CCCCC3)ccc2O[C@@H]1CN(C)C` gave Pf Dd2 growth inactive, C diff HTS inactive and T cruzi growth-1 inactive.
Cc1cccc(-c2ccc([C@@H]3[C@H](CO)N4CCCCN(C(=O)c5ccncc5)C[C@@H]34)cc2)c1 was read as Pf Dd2 growth inactive, C diff HTS inactive and T cruzi growth-1 inactive.
CO[C@H]1CN(C)C(=O)c2cc(NS(=O)(=O)Cc3ccccc3)ccc2OC[C@@H](C)NC[C@@H]1C was read as Pf Dd2 growth inactive and T cruzi growth-1 inactive.
Screening OC[C@@H]1Nc2ccc(C#Cc3ccccc3)cc2[C@H]2[C@@H]1CCN2Cc1nccs1 returned Pf Dd2 growth inactive, C diff HTS inactive, T cruzi growth-1 inconclusive, T cruzi growth-2 99, T cruzi growth-3 107, NIH3T3 tox inactive and 3T3 cytotox 2 99.
For COc1ccc(NC(=O)Nc2ccc3c(c2)[C@@H]2C[C@H](CC(=O)N(C)C)O[C@H](CO)[C@@H]2O3)cc1 the results were Pf Dd2 growth inactive, C diff HTS inactive and T cruzi growth-1 inactive.
COc1ccc(S(=O)(=O)Nc2cccc3c2O[C@H](CN(C)Cc2ccc(C(F)(F)F)cc2)[C@H](C)CN([C@H](C)CO)C3=O)cc1 was read as Pf Dd2 growth inactive, C diff HTS inactive and T cruzi growth-1 inactive.
